High-throughput results as filed in PubChem.
Sampled rows, rich in hits. Any-hit rate of the full collection: about 27%.
Pyk2 oligo antag: antagonists of Pyk2 self-association, primary screen, Q293 cells, FERM NanoBiT luminescence, HTS; Protein-tyrosine kinase 2-beta (Homo sapiens), Q14289; hits give low values; z-score (the deposit names both 25 µM and 10 µM); 99,000 compounds, 0.83% hits;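 active = Z-score of -3 or lower, scaled per plate to the spread of control and sample wells; inactive = z-score above -3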;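 also: negative z-score means lost luminescence so less FERM oligomerization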
CYP2C9 activ: human CYP2C9 activators, primary screen, biochemical, luminescence. Cytochrome P450 2C9 (Homo sapiens), P11712. recombinant CYP2C9, luciferin-H conversion; hits give high values; factor 1 = untreated enzyme, 0 = blocked. activation factor at 5 µM. 96,000 compounds, 1.4% hits;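 active = activation factor of 2 or more for CYP2C9 at a 5 µM dose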
Cav32 inh: Cav3.2 calcium influx blockers – cell-based, Fluo-4 calcium fluorescence, FDSS, MLSMR library, primary screen. B-score at 10 µM. 100,000 compounds, 4% hits. Cav3.2-expressing cells; hits give low values;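 active = single-dose well whose peak fluorescence ratio is a statistical outlier from its plate by either plate-standardised score or position-corrected B-score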
CYP2C19 inhib: blockers of cytochrome P450 2C19 activity – biochemical, luminescence, ADME assay, primary screen | inhibition, % at 5 µM | CYP2C19 Supersomes, luciferin-H EGE luminescence, 30 min | AID 778, 2007 | 96,000 compounds, 21% hits;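 active = CYP2C19 inhibition above a set limit at 5 µM in the primary screen, cut at about 50% in these data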
CYP2C19 act: human CYP2C19 activators, primary screen, biochemical, luminescence; activation factor at 5 µM; recombinant CYP2C19, luciferin-H EGE luminescence; hits give high values; 0 = fully inhibited enzyme, 1 = untreated enzyme; 96,000 tested, under 10 active; Cytochrome P450 2C19 (Homo sapiens), P33261;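 active = activation factor of at least 2 at 5 µM in the primary screen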
CYP2C9 inhib: blockers of cytochrome P450 2C9 activity – biochemical, luminescence, ADME assay, primary screen; 96,000 compounds, 20% hits; CYP2C9 Supersomes, luciferin-H conversion; inhibition, % at 5 µM; AID 777, 2007; P11712;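 active = blocking of liver enzyme CYP2C9 beyond about 50% at 5 µM, limit read from the data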
A number is an active result; n = inactive; x = no result shown.

SMILES	Pyk2 oligo antag	CYP2C9 activ	Cav32 inh	CYP2C19 inhib	CYP2C19 act	CYP2C9 inhib
FC(F)(F)c1ccc(Cl)c(NC(=S)NC2CC2)c1	n	x	x	x	x	x
O=C(O)C1=C[C@H](c2ccc3c(c2)OCO3)C[C@H](OCCCCO)O1	x	x	n	x	x	x
CCCCSc1nnc2nc(C)cc(C)n12	n	n	n	n	n	n
O=C(CN1C(=O)c2ccccc2S1(=O)=O)NCCSC1CCCCC1	n	n	x	n	n	n
COC(=O)Cn1ncc2c3ccccc3n(C)c2c1=O	n	n	n	n	n	n
O=C(NC1CS(=O)(=O)CC1NCc1ccco1)c1ccccc1 (stereo not drawn)	n	n	n	n	n	n
COc1cccc2cc(C(=O)N3C(C)CCCC3C)c(=O)oc12 (stereo not drawn)	n	x	n	x	x	x
O=C(c1ccc(COc2ccccc2Cl)o1)N1CCCC1	n	n	n	n	n	n
CCCc1cc(C(=O)N2CCN(c3ccccc3C)CC2)cs1	n	n	n	69	n	66
Cc1ccc2oc(=O)n(CC(=O)OC(C)C)c2c1	n	x	n	x	x	x
CCOC(=O)C1Cc2c([nH]c3ccccc23)CN1 (stereo not drawn)	n	n	n	56	n	n
Cc1c(C(=O)N2CCN(S(C)(=O)=O)CC2)oc2ccccc12	n	n	n	91	n	n
COc1ccc(CCCc2nnc(SCC(=O)Nc3cc(C)c(C)cc3Br)o2)cc1	n	n	-5.1	69	n	83
Cc1ccccc1S(=O)(=O)Oc1ccccc1C(=O)Oc1ccccc1	n	n	x	n	n	50
CCCCCc1ccc(S(=O)(=O)NCCc2ccncc2)cc1	n	n	n	100	n	97
COc1ccc(CNc2nc(-c3cccnc3)nn2C(=O)c2ccco2)cc1	n	n	n	n	n	53.2
CCOC(=O)C(NC(=O)OC(C)C)(Nc1nccs1)C(F)(F)F (stereo not drawn)	n	n	n	55	n	n
COc1ccc(NC(=O)COC(=O)c2c3c(nc4ccccc24)CCCC3)cc1	-4.5	n	n	n	n	n
CCN1C(=O)c2cccc3c(S(=O)(=O)Nc4ccccc4OC)ccc1c23	x	n	x	61	n	99
O=C(O)CCCNS(=O)(=O)c1cccs1	n	n	n	n	n	n
Cc1cccc(-c2nnc(NC(=O)c3ccc(Cl)cc3)o2)c1	n	n	-4.4	n	n	n
CC(C)C(=O)N(Cc1cc2ccccc2[nH]c1=O)C(C)(C)C	n	n	n	n	n	n
COc1ccc(C2=CC(c3c(C)nn(-c4ccccc4)c3Cl)n3nnnc3N2)cc1OC (stereo not drawn)	n	n	n	91.1	n	93.3
Cc1c(C(=O)N2CCC(C)CC2)sc2ncnc(N3CCN(c4ccccc4)CC3)c12	n	n	x	66	n	95
CCC(NS(=O)(=O)c1ccc(C)cc1)C(=O)O (stereo not drawn)	n	n	n	n	n	n
SMILES	Pyk2 oligo antag	CYP2C9 activ	Cav32 inh	CYP2C19 inhib	CYP2C19 act	CYP2C9 inhib
Nc1nc(NC(=O)c2cccc(S(=O)(=O)N3CCCCCC3)c2)nc(-c2ccccc2)n1	n	n	n	n	n	n
O=C(CN1CCN(Cc2ccccc2)C1=O)NCc1cccs1	x	n	n	n	n	n
O=C(c1cc2ccccc2o1)N1CCN(c2ccccc2Cl)CC1	n	n	n	n	n	n
COc1ccc(OCC(=O)N2CCN(C(=O)c3ccco3)CC2)cc1	n	n	n	n	n	n
COCCn1c(COc2ccc(C)cc2)nc2ccccc21	n	n	n	65.0	n	n
Cc1nnc(SCc2ccc(Cl)cc2)n1CC1CCCO1 (stereo not drawn)	n	n	n	n	n	n
O=C(Nc1ccc(N2CCOCC2)c(Cl)c1)c1ccco1	n	n	n	n	n	n
Cc1cc(NCCCn2ccnc2)n2nc(C)c(-c3ccccc3)c2n1	n	n	n	90	n	88
O=C(NNS(=O)(=O)c1ccc2ccccc2c1)c1cccnc1	n	x	x	x	x	x
CCOCC(=O)N1CCN(c2ccc([N+](=O)[O-])cc2)CC1	n	x	x	x	x	x
O=C1NC2=C(C(=O)CCC2)C(c2ccc3ncccc3c2)N1 (stereo not drawn)	n	n	n	n	n	n
COC(=O)C1=NN(C(=O)c2ccc(Cl)cc2)C(O)(c2ccccc2)C1 (stereo not drawn)	n	n	n	n	n	n
CC(=O)N1CCC(C(=O)c2ccc(Cl)cc2)CC1	n	n	n	n	n	n
COC(=O)c1cn(C(C)C(=O)NCc2ccco2)c2ccccc12 (stereo not drawn)	n	n	n	59	n	n
C=CCN(CC(=O)NCc1ccccc1)C(=O)c1csnn1	n	n	n	72.7	n	n
CCSCCNC(=O)c1cncc(Br)c1	n	n	n	n	n	n
CCOC(=O)C1CCN(Cc2ccc(Cl)c(Cl)c2)CC1	n	n	n	n	n	51
COc1ccccc1N1CCN(Cc2nc(N)nc(Nc3ccc(C)c(Cl)c3)n2)CC1	n	n	-5.69	n	n	n
CNC(=S)N1C2CCC1CC(NC(=O)NC13CC4CC(CC(C4)C1)C3)C2 (stereo not drawn)	n	n	n	n	n	n
CSc1ccc(CNCCCN(C)C)cc1	n	x	x	x	x	x
O=C(OCCCN=C1NS(=O)(=O)c2ccccc21)c1ccccc1F	n	n	n	n	n	n
COc1ccc(C2C3=C(CC(C)(C)CC3=O)Nc3c2c(=O)[nH]c(=O)n3Cc2ccccc2)cc1OC (stereo not drawn)	n	n	n	n	n	n
Nc1c(Nc2ccccc2)c2ccccc2oc1=O	n	n	n	95	n	80
COc1ccc(C2c3c(oc4ccccc4c3=O)C(=O)N2CC2CCCO2)cc1 (stereo not drawn)	n	n	n	n	n	n
CC(C)OP(=O)(c1ccc(N(C)C)cc1)C(O)c1c(Cl)cccc1Cl (stereo not drawn)	n	n	n	80.9	n	55.1
CCOC(=O)c1cnc2ccc(C)cc2c1Sc1ccccc1C(=O)OC	-4.34	n	x	n	n	n
CC(NCc1ccccc1)C1COc2ccccc2O1 (stereo not drawn)	n	n	x	52	n	n
C=C1CCN([C@@H](Cc2ccccc2)C(=O)Nc2ccc(OC)cc2)S(=O)(=O)c2ccccc21	x	x	n	x	x	x
O=C(COc1ccc(S(=O)(=O)N2CCCCC2)cc1)NCc1cccnc1	n	n	n	n	n	60
O=C(c1c(Cl)nc2sccn12)N1CCN(c2cccc(Cl)c2)CC1	n	n	n	83	n	69
